Rab9 promoter act – activators of Rab9 promoter; 320,000 tested, 2.8% active; Potency, µM (top dose mostly 9.22 µM), for inactives: at the top dose activation, negative = inhibition, hits mostly activators; Huh7 Rab9 promoter-luciferase reporter, luminescence, 24 h; further: % of control where 0% means no effect; nearly all actives have a fitted effect of over 60% in size
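Rab9 promoter-driven luciferase in stably transfected Huh7 cells; 1500 cells/well rested 2 h, exposed to compound in DMSO for 24 h at 37 °C, 5% CO2. Luminescence read 10 min after adding luciferase reagent at ambient temperature.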
ELG1 genotoxic – inducers of genotoxicity in HEK293T ELG1-luciferase cells; AID 504466; 330,000 tested, 1.3% active; HEK293T ELG1-luciferase reporter, luminescence, 16 h; Potency, µM (doses to about 46 µM), inactives show top-dose activity change, positive = activation, usual class: activators; further: % of control where 0% means no effect; nearly all actives have a fitted effect of over 60% in size
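Cells (2,000/well) expressing the ELG1-luciferase fusion are dosed by pin tool and kept 16 hr at 37 °C, 5% CO2. Signal comes from ONE-Glo luciferase reagent after 30 min at room temperature.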
NPC1 prom act – activates the NPC1 promoter; Huh7 NPC1 promoter luciferase reporter, 24 h; Potency, µM (highest dose often 9.22 µM), for the others: at the top dose activation, actives largely listed as activators; 320,000 tested, 2.4% active; further: % of control where 0% means no effect; nearly all actives have a fitted effect of over 60% in size
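Cells: Huh7 expressing luciferase under the NPC1 promoter, 1500/well. Seeded 2 h, compound added, incubated 24 h at 37 °C. Luciferase reagent, 10 min ambient, then luminescence.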
ELG1 DNA repair – blocks ELG1-dependent DNA repair in HEK293T cells; HEK293T ELG1-luciferase reporter, luminescence, 16 h; DNA damage induced by 5-fluorouridine; Potency, µM (titrated, usually from 46.1 µM), for inactives: at the highest dose activity change, negative = inhibition, most hits filed as inhibitors; AID 504467; 330,000 tested, 2.3% active; further: on the % scale 0 is the no-effect control and ±100 the full control effect; nearly all actives have a fitted effect of over 55% in size
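Overnight (16 hr) co-exposure of 2,000 cells/well to 5-fluorouridine and compound at 37 °C preceded detection. Luciferase was quantified via ONE-Glo luminescence; loss of signal denotes inhibition.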
FLuc modulator – inhibits or activates purified firefly luciferase, miR-21 counter-screen; P08659; purified FLuc, Km substrates, luminescence inhibition; Potency, µM (doses to about 57.5 µM), for the others: at the top dose activity change, negative = inhibition, most hits filed as inhibitors; 360,000 tested, 6.9% active; AID 588342;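 further: plate controls were vehicle for no effect and reference inhibitor for full effect; nearly all actives have a fitted effect of over 55% in size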
Target sequence (P08659 whole entry, looked up): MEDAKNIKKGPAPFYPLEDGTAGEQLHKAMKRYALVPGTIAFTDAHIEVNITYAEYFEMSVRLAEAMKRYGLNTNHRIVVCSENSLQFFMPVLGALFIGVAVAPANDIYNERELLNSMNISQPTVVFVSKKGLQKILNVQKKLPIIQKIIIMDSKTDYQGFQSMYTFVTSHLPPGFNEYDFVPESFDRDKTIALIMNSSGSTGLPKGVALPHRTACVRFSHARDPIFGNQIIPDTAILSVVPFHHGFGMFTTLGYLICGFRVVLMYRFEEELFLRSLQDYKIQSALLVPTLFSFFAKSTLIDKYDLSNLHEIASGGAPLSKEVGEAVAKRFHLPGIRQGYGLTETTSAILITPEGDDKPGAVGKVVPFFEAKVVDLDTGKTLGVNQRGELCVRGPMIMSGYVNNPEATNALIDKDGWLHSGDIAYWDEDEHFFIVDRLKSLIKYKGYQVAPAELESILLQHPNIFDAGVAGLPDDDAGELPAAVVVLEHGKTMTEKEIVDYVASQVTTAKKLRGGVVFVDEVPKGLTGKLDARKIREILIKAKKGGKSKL
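Purified P. pyralis luciferase (10nM final) with 10uM D-luciferin and 10uM ATP (Km levels) in 50mM Tris acetate pH 7.5, 10mM Mg acetate, 0.01% Tween-20, 0.05% BSA; qHTS 6-point titration, ~60 µM downward; luminescence read.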
SMN2 splice up – SMN2 splice variant enhancement; HEK293 SMN2-luciferase splicing reporter, luminescence, 30-36 h; Potency, µM (top dose mostly 46.1 µM), for inactives: top-dose activity change, positive = activation, usual class: activators; 210,000 tested, 2.8% active; further: % of control where 0% means no effect; nearly all actives have a fitted effect of over 55% in size
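qHTS luciferase splicing reporter: luminescence rises when SMN2 exon 7 is included in transfected HEK293 cells. Compound exposure lasted 30-36 h at 37C, with 4.5 mM final sodium butyrate as control, followed by a ONE-Glo read.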
* hit, by the source's call; ? = inconclusive; / = no result given; [ ] = remark or other dose. Compounds with a hit are over-represented: about 9.4% of the library has one in this group of screens. The call rests on the fitted dose curve; in most records, active means well fitted curve in the direction sought with a large enough effect; inconclusive means small, poorly fitted or top-dose-only effect, or another doubt; inactive means no such curve, though single readings can be large; an effect the other way counts as inactive or inconclusive. Potency means the concentration at half of the fitted maximal effect.

SMILES	Rab9 promoter act	ELG1 genotoxic	NPC1 prom act	ELG1 DNA repair	FLuc modulator	SMN2 splice up
O=C(COC(=O)/C=C/c1ccco1)Nc1ncc(Cl)cc1Cl	1%	-1%	-2%	2%	1%	-15%
Cc1ccc(NC(=O)c2ccc(-c3cccc(Cl)c3C)o2)cc1	/	/	/	/	7.6µM*	-19%
CC(C)c1ccc(NC(=O)c2n[nH]c(=O)c3ccccc23)cc1	1.6µM*	?	?	?	-1%	5.6µM*
COc1ccc(NC(=O)N2CCCCCC2)cc1	14%	?	16%	?	?	20%
Cc1ccc(C(=O)Nc2nnc(C)s2)cc1	3.2µM*	-2%	3.5µM*	?	12µM*	14µM*
Cc1ccc(N(Cc2cccs2)C(=O)c2ccco2)cc1	/	/	/	/	-20%	/
O=C(CN1C(=O)/C(=C\c2cccc(Br)c2)Oc2ccccc21)NCCCN1CCOCC1	-6%	0%[9.26 µM]	-1%	0%	6.7µM*	/
O=C(O)CCSCC(=O)c1ccc2c(c1)OCCO2	-6%	23%	16%	?	11µM*	?
S=C(c1ccc(-c2cccc(Cl)c2)o1)N1CCOCC1	3.5µM*	3.5µM*	3.2µM*	?	5.4µM*	25µM*
O=C(COc1ccc2ccccc2c1Br)Nc1ncn[nH]1	13%	?	6%	?	13µM*	-1%
N#C/C(=N\Nc1ccc(F)cc1)C(=N)N1CCCCCC1	0.89µM*	?	0.45µM*	?	2.7µM*	4µM*
O=C1c2ccccc2-c2ccc(N=[N+]([O-])c3ccc4c(c3)C(=O)c3ccccc3-4)cc21	/	/	/	/	/	-7%[9.22 µM]
CCN(C(=O)c1cc2c(=O)n3cccc(C)c3nc2n1CCCOC)C1CCCCC1	2%	-13%	-5%	23µM*	4%	/
O=C(Nc1ccc(OC(F)(F)F)cc1)c1cc2ccccn2n1	/	/	/	/	2.7µM*	/
O=C1/C(=C/C=C/c2ccccc2)Oc2c1ccc(O)c2CN1CCN(CCO)CC1	-7%	0%	-4%	2%	12µM*	/
[Cu].[NH-][C@H](CC(=O)O)C(=O)O.[NH-][C@H](CC(=O)O)C(=O)O	/	/	/	/	/	1%[9.22 µM]
Cn1cccc1C(=O)N1CCC[C@@]2(CCN(Cc3ccccc3)C2)C1	/	/	/	/	/	-9%
CCc1c(C)nc2ncnn2c1N1CCC(C(=O)Nc2ccc(C)cc2)CC1	-10%	-16%	-8%	?	1%	-55%
CC(=O)N1CCN(C(=S)c2ccc(-c3ccc(Cl)cc3)o2)CC1	-1%	0%	0%	11%	?	/
Cc1ccc(C(=O)NCCc2ccc(F)cc2)s1	2.8µM*	?	1.4µM*	?	9.5µM*	4.5µM*
Cc1cccc(C(=O)Nc2cc3nn(-c4ccc(C(C)C)cc4)nc3cc2C)c1	/	/	/	/	2.1µM*	9%
COc1ccc2cc3cc(C(=O)Nc4ccccc4C)oc3nc2c1	/	/	/	/	-7%	11%
CCOc1ccc(C(=O)Nc2cccc(NC(=O)c3ccc(Cl)cc3Cl)c2)cc1	/	/	/	/	-25%	12%
CC(C)Oc1ccc(CNC(=O)CCCn2c(=O)c3cccn3c3cccnc32)cc1	/	/	/	/	-12%	/
COc1ccccc1CNC(=O)C1CCN(S(=O)(=O)c2ccc3c(c2)CCCN3C(C)=O)CC1	/	/	/	/	-3%	/
CCCN(CC(=O)Nc1ccccc1OC)C(=O)c1cc(-c2ccccc2)nn1-c1ccccc1	-2%	-13%	-1%	21µM*	/	/
CCN(CC)c1ccc(/C=C(\C#N)C(N)=S)cc1	1%	8%	-1%	13%	21µM*	/
O=C(Nc1ccc(F)cc1)NC1CCCCCCC1	?	?	3.5µM*	?	9.5µM*	/

Bioassay records: PubChem, National Center for Advancing Translational Sciences (NCATS)
